Assay results taken from PubChem BioAssay AID540333 (Southern Research Specialized Biocontainment Screening …, 2011).
Out of some 10,000 compounds screened, about 320 (3.2%) were called active. Cut-off read from the data, not from the text of the source: active = CPE inhibition mostly above about 9.1% (no sharp cut-off); inactive = mostly below about 7.2%. The full list was thinned out, with actives kept by preference.

assay: Dengue virus cytopathic effect inhibitors, cell-based, CPE readout, HTS (AID 540333); conditions: Dengue virus CPE inhibition in host cells, at 20 µM; active compounds read high

Compound	CPE inhibition
Cc1ccc(S(=O)(=O)N2CCCCC2)cc1C(=O)OCC(=O)NC(=O)NC12CC3CC(CC(C3)C1)C2	0.11% (inactive)
CC(C)COP(=O)(c1ccc(N(C)C)cc1)C(Nc1ccccc1)c1ccccc1 (centres undefined)	29.1% (active)
Cc1ccc(SCC(=O)c2c(C)[nH]c3ccccc23)cc1	inactive
Cc1nn(Cc2ccc(C(=O)N3N=C(C(F)F)CC3(O)C(F)F)o2)c(C)c1[N+](=O)[O-] (centres undefined)	0.095% (inactive)
CC1(OC(=O)C2CCCC2)C(=O)C=C2C=C3CCCCN3C=C2C1=O (centres undefined)	inactive
COc1cccc(CN(C(=O)Cc2c[nH]c3ccccc23)C(C(=O)NC2CCCCC2)c2ccc(C)o2)c1 (centres undefined)	3.12% (inactive)
CCOC1OC(=O)C(Cl)=C1Nc1ccc(C)cc1C (centres undefined)	0.385% (inactive)
NC(=O)CC[C@H](NC(=O)OCc1ccccc1)C(=O)OCc1ccc(Cl)cc1	0.15% (inactive)
Cc1ccc(S(=O)(=O)NNC(=S)NC(=O)c2ccc([N+](=O)[O-])cc2)cc1	inactive
O=C1c2cccc(OCc3ccc(F)cc3)c2CCN1Cc1ccc(F)cc1	7.61% (inactive)
Cc1cccc(NCCC#N)c1	inactive
Cc1ccc2nc(N3CC(=O)Nc4ccccc43)nc(-c3ccccc3)c2c1	1.55% (inactive)
COc1ccc(/C=C(\C#N)C(=O)OCC(=O)Nc2c(C)cccc2C)cc1	inactive
CC(C)CC1Nc2ncnc(N3CCN(c4ccccn4)CC3)c2N(Cc2ccccc2)C1=O (centres undefined)	1.43% (inactive)
CCCCn1c(=N)n(CCOc2ccc(C)cc2)c2ccccc21	inactive
COc1ccc(CC(=O)NNc2ncnc3c2cnn3C)cc1	inactive
CN(CC(=O)Nc1ccccc1Cl)C(=O)CSc1nc2ccccc2s1	inactive
CCSc1nnc(CNC(=O)C23CC4CC(CC(C4)C2)C3)n1C1CCCCC1	5.44% (inactive)
CC(C)(C)C1CCC(=NNC(=O)CN(c2ccccc2)S(=O)(=O)c2ccccc2[N+](=O)[O-])CC1 (centres undefined)	inactive
CCOC(=O)C1=NNC2(c3ccc(Cl)cc3)C(=O)N(c3ccc(C)cc3)C(=O)C12 (centres undefined)	inactive
CN(C)c1ccc(N=Nc2ccccc2C(=O)OCC(=O)NCC2CCCCC2)cc1	0.995% (inactive)
O=C1C(Cc2cccc([N+](=O)[O-])c2)SC(=Nc2ccccc2)N1c1ccccc1 (centres undefined)	2.22% (inactive)
CC(C(=O)NCC1CCCCC1)N1CCN(S(=O)(=O)/C=C/c2ccccc2)CC1 (centres undefined)	0.61% (inactive)
CCC[C@@H](NS(=O)(=O)c1ccc(C)cc1)C(=O)Oc1ccc2c3c(c(=O)oc2c1)CCC3	inactive

Compound	CPE inhibition
Cc1cccc(CN2CCc3c(OCC(=O)N4CCCc5ccccc54)cccc3C2=O)c1	4.05% (inactive)
C=CCNC(=O)c1cc(Cl)ccc1[N+](=O)[O-]	inactive
CC[C@@]12C(=O)N(c3ccccc3)C(=O)N1[C@H](c1ccc(Br)cc1)[C@@H]1C(=O)N(C(C)(C)C)C(=O)[C@@H]12	5.79% (inactive)
Cc1cc(C)nc(N/N=C/C2=C(N3CCOCC3)C(=C\c3ccc(Cl)cc3)/CC2)n1	15.6% (active)
COc1ccc(CCN(C)c2ccc(S(=O)(=O)N3CCCC3)cc2[N+](=O)[O-])cc1OC	inactive
COc1ccc(S(=O)(=O)N2CCOCC2)cc1NC(=O)c1cc2c(s1)CCCC2	0.62% (inactive)
COCc1nnc(NC(=O)c2cc(OC)c(OC)cc2[N+](=O)[O-])s1	0.875% (inactive)
Cc1ccccc1-n1c(-c2csc(C)c2C)n[nH]c1=S	0.5% (inactive)
O=C(Cc1ccc(Cl)cc1)Nc1cccc(S(=O)(=O)Nc2ccccc2F)c1	0.29% (inactive)
CN(/N=C/c1cc([N+](=O)[O-])ccc1O)c1ccccc1	1.04% (inactive)
CCOC(=O)C(C)(C)N(Cc1ccc(C)cc1)S(=O)(=O)c1ccc(Cl)c([N+](=O)[O-])c1	7.28% (active)
COc1ccc(NCc2nnc(SCC(=O)Nc3nc(-c4ccccc4)cs3)n2-c2ccccc2)cc1	inactive
CCCCn1c(-c2ccco2)n[nH]c1=S	1.02% (inactive)
O=Cc1ccc(OC2OCCOC2Oc2ccc(C=O)cc2)cc1 (centres undefined)	15.4% (active)
O=C(CSc1nc2ccccc2n1S(=O)(=O)c1cccc([N+](=O)[O-])c1)NCc1cccs1	0.11% (inactive)
COc1ccc(NC(=O)/C=C/c2ccccc2[N+](=O)[O-])c(OC)c1	0.44% (inactive)
COC(=O)CN1C(c2ccc(OC)cc2)=Nc2ccc(Cl)cc2C1c1ccccc1 (centres undefined)	7.85% (inactive)
CCn1cc(Cl)c(C(=O)N2N=C(c3ccc4ccccc4c3)CC2c2ccccc2O)n1 (centres undefined)	10% (active)
CCCCNc1c(-c2ccc(-c3cccc(Cl)c3)cc2)nc2ccc(Cl)cn12	9.97% (active)
CCOCCCNC(=O)/C(C#N)=C/c1ccc(-c2ccc(S(=O)(=O)N3CCOCC3)cc2)o1	0.33% (inactive)
CCCCNC(=O)c1cccc2c(=O)c(C)c(-c3ccccc3)oc12	inactive
CCCCC(=O)Nc1cccc(NC(=S)NC(=O)Cc2ccccc2)c1	0.515% (inactive)
S=C(NCCc1ccccc1)Nc1ccc(Br)cc1	3.17% (inactive)
CC(Sc1nc(-c2ccccc2)cc(C(F)(F)F)n1)C(=O)Nc1ccc2c(c1)OCO2 (centres undefined)	3% (inactive)

Compound	CPE inhibition
O=C(NC(=S)Nc1nc2c(s1)CCCC2)c1ccccc1	0.705% (inactive)
O=C(OC(c1ccccc1)c1nccc2ccccc12)c1cc([N+](=O)[O-])cc([N+](=O)[O-])c1 (centres undefined)	0.39% (inactive)
Cc1nc2ccccc2c(-c2ccccc2)c1CC(=O)O	0.655% (inactive)
CNc1nc(Nc2ccc(C)c(Cl)c2)nc(N)c1[N+](=O)[O-]	9.08% (active)
CC1CCC(=NNc2ccc(C(F)(F)F)cc2[N+](=O)[O-])CC1 (centres undefined)	0.085% (inactive)
O=[N+]([O-])c1cccc(/C=N/Nc2nc(NCc3ccccc3)nc(N3CCOCC3)n2)c1	1.39% (inactive)
N#C/C(=C\c1ccc(OC(=O)c2ccc(Br)s2)cc1)c1nc2ccccc2[nH]1	8.02% (inactive)
CCn1c(COc2ccc(Cl)cc2)nnc1SC1CCc2ccccc2C1=O (centres undefined)	1.03% (inactive)
CCOc1cccc(C2NC(=S)NC(C)=C2C(=O)Nc2ccccc2)c1 (centres undefined)	0.13% (inactive)
COc1ccc(NC(=O)C(c2cc3c(cc2[N+](=O)[O-])OCO3)N(C)c2ccccc2)cc1 (centres undefined)	1.73% (inactive)
Cc1ccc(O)c(-c2cc(C(=O)Nc3ccc(S(=O)(=O)Nc4nc(C)cc(C)n4)cc3)[nH]n2)c1	inactive
Cc1cc(-c2n[nH]c(=S)n2/N=C/c2cc([N+](=O)[O-])ccc2Cl)n[nH]1	10.9% (active)
CCOc1ccc(C(=O)Nc2cc(-c3nc4ccccc4[nH]3)ccc2Cl)cc1[N+](=O)[O-]	inactive
CCOC(=O)[C@@H]1[C@H]2COc3cc(OC)ccc3[C@@H]2N2C(=O)N(c3ccccc3)C(=O)[C@]12C	0.065% (inactive)
CS(=O)(=O)N(CC(=O)N/N=C/c1ccco1)c1ccccc1Br	0.19% (inactive)
COC(=O)c1c(NC(=O)CN2CCC3(O)CCCCC3C2c2ccc(F)cc2)sc(C)c1C (centres undefined)	27.5% (active)
COC(=O)C1=NN[C@H](C(=O)OC(C)(C)C)[C@H]1c1ccccc1	inactive
O=C(CNC(=O)C1CCCCC1)Nc1cc(Cl)ccc1Cl	inactive
CCC(=O)c1ccc(-c2ccccc2)cc1	inactive
COc1cccc(C(Nc2ccccn2)c2c(NC(=O)c3ccco3)sc(C)c2C)c1 (centres undefined)	31% (active)
C=CCN1c2ccccc2[C@]23C[C@@H](C(=O)OC)N(C(=O)NC4CCCC4)C2=NC(C(=O)OC)=C(C(=O)OC)[C@H]13	0.19% (inactive)
COc1cc(/C=N/NS(=O)(=O)c2ccccc2)ccc1OS(=O)(=O)c1ccc(C)cc1	0.62% (inactive)
CC(C)(C)OC(=O)NCC(=O)Oc1cc2oc(=O)cc(-c3ccccc3)c2cc1Cl	24.3% (active)
COc1ccc(/C=C2/C(=O)N(Cc3ccccc3)N=C2C)cc1	inactive

Compound	CPE inhibition
COc1ccc(CCNC(=O)CC2SC(=NCCc3ccccc3)NC2=O)cc1 (centres undefined)	inactive
CC(C)Sc1nnc(CNC(=O)C23CC4CC(CC(C4)C2)C3)n1Cc1ccccc1	14.9% (active)
Cc1csc(NC(=O)[C@@H](NC(=O)c2ccccc2)C(C)C)n1	0.86% (inactive)
O=C(Nc1ccccc1)c1ccc(NCCc2ccccc2)c([N+](=O)[O-])c1	13.8% (active)
CC(C)Oc1cccc(C(=O)NC(=S)NCc2cccnc2)c1	2.73% (inactive)
O=C(Cc1cccs1)N/N=C/c1ccco1	0.08% (inactive)
O=C(NC(=S)Nc1ccccn1)c1ccco1	1.33% (inactive)
COC(C(=O)Nc1ccc(S(=O)(=O)Nc2cccc3ccccc23)cc1)c1ccccc1 (centres undefined)	5.08% (inactive)
COC(=O)Cc1ccc2sc(-c3ccccc3)nc2c1	inactive
CCOc1ccc(Br)cc1CNCCN1CCOCC1	inactive
c1ccc(NCc2nc3ccccc3n2CCOc2ccccc2)cc1	0.715% (inactive)
CCOc1ccc(NS(=O)(=O)c2cc(NC(=O)CCS(=O)(=O)c3ccc(C)cc3)ccc2OC)cc1	0.21% (inactive)
CC(C)(C)c1ccc(S(=O)(=O)N2CCCCC2)cc1	9.75% (active)
O=C(COC(=O)c1c(Cl)ccc(Cl)c1Cl)NC(=O)NCc1ccccc1	0.78% (inactive)
CCOC(=O)N1CCN(C(=O)COc2cccc3c2CCN(Cc2ccc(F)cc2)C3=O)CC1	0.16% (inactive)
CC(C)(C)c1nnc(N/N=C/c2ccccc2)n(N)c1=O	2.69% (inactive)
COC(=O)[C@@]1(Cc2ccc(F)cc2)[C@H]2c3cc(C(=O)N(C)C)n(C[C@H](O)CO)c3C[C@H]2CN1C(=O)c1ccccc1	0.25% (inactive)
COC(=O)c1c(NC(C)=O)sc2c1CCCCC2	0.285% (inactive)
O=C(CN1CCN(C(=S)NC2CCCC2)CC1)Nc1ccc(Oc2ccccc2)cc1	12.1% (active)
Cc1ccc(C(=O)OC(C(=O)Nc2ccc(Cl)cc2C(F)(F)F)c2ccccc2)cc1 (centres undefined)	7.33% (inactive)
Cc1ccc(NC(=O)CSc2nc(N)c3c4c(sc3n2)CSC(C)(C)C4)cc1	16.2% (active)
C/C(=N\Nc1nc(Cl)c(Cl)cc1Cl)c1ccc(S(=O)(=O)NCc2ccco2)cc1	8.5% (active)
